Data on 64 molecules can be found in PubChem BioAssay AID652115 (Broad Institute, 2013).

“And” between values parts separate entries of the source, which are not always exact repeats. Equal values may be shown once. Among all 330,000 compounds or so, about 3,800 (1.2%) were called active. The full list was thinned out, with actives kept by preference. Unmarked numbers belong to inactive results. No stated cut-off is given here; in the data, active means inhibition above about 15%; inconclusive means no clear call, values can overlap the other calls; inactive means below that.

In this test the target is NAD-dependent protein deacylase sirtuin-5, mitochondrial (Homo sapiens) (UniProt Q9NXA8). As to the kind of experiment: blockers of sirtuin-5 deacylase activity – biochemical, fluorescence imaging, single point, set 5, primary screen (AID 652115). Conditions: Purified SirT5, succinyl-peptide AMC, trypsin-coupled fluorescence; at 15 µM; active compounds read high.
Chain of NAD-dependent protein deacylase sirtuin-5, mitochondrial (Homo sapiens) (Q9NXA8 whole entry, looked up): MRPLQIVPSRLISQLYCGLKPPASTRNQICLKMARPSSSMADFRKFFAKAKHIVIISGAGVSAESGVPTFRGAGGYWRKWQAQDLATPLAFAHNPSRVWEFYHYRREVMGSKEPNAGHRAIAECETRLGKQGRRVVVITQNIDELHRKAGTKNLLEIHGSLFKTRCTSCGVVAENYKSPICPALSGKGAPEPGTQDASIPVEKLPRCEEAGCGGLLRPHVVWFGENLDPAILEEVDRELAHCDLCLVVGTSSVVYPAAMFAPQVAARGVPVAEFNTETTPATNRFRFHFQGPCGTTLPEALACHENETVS
On to `COc1cccc(/C=C2\SC(=S)N(CCCC(=O)N3CCOCC3)C2=O)c1`, for which the inhibition was -0.302%.

For the molecule `COc1ccccc1-c1nnc(NC(=O)c2cccc(N3C(=O)CCC3=O)c2)o1`, the inhibition was 1.38%.

`C[C@H]1CN([C@@H](C)CO)S(=O)(=O)c2ccc(C#CCN(C)C)cc2O[C@@H]1CN(C)Cc1ccc(F)cc1`: the inhibition is -1.1%.

As for `COc1ccc(Br)cc1/C=N/Nc1ccc(S(=O)(=O)Nc2ccccc2C(=O)O)cc1[N+](=O)[O-]`, the inhibition was 47.2% (active).

Turning to `COc1ccc(S(=O)(=O)Nc2ccc3c(c2)C(=O)N([C@H](C)CO)C[C@@H](C)[C@H](CN(C)Cc2ccccc2)O3)cc1`, the inhibition was 5.6%.

`CCCNC(=O)N1C[C@H](O)COC[C@H]2O[C@@H](CC(=O)NCc3ccncn3)CC[C@@H]21`: the inhibition is 0.03%.

Consider `O=C(COC(=O)c1ccc(Br)o1)NC12CC3CC(CC(C3)C1)C2`, for which the inhibition is 15.6% (active).

Turning to `COCC(=O)Nc1ccc2c(c1)OC[C@H](C)N(C(=O)c1cnccn1)C[C@@H](C)[C@@H](OC)CN(C)C2=O`, the inhibition is 10.6%.

With `COCC(=O)Nc1ccc2c(c1)C(=O)N(C)[C@@H]1CC[C@@H](CC(=O)NCC(F)(F)F)O[C@H]1CO2`, the inhibition is 0.833%.

Consider `Cc1cc2cc(CN(Cc3cccs3)Cc3nnnn3CC3CCCO3)c(=O)[nH]c2cc1C` (centres undefined), for which the inhibition is -2.28%.

Turning to `CC(C)NC(=O)N(C)C[C@H]1Oc2cc(C#Cc3ccccn3)ccc2S(=O)(=O)N([C@H](C)CO)C[C@@H]1C`, the inhibition is -0.996%.

Regarding `Nc1nnc(SCC(=O)NCC(=O)Nc2ccc(F)c(F)c2F)s1`, the inhibition is 0.518%.

Take `COc1ccc(S(=O)(=O)Nc2ccc3c(c2)C(=O)N([C@@H](C)CO)C[C@H](C)[C@@H](CN(C)S(=O)(=O)c2ccc(C)cc2)OCCCC[C@@H](C)O3)cc1`: the inhibition is 4.83%.

As to `COc1ccc(C2NC(=O)N(C)C(C)=C2[N+](=O)[O-])cc1` (centres undefined), the inhibition is 2.48%.

As to `CCCCN(C(=O)c1ccc(S(=O)(=O)N2CCOCC2)cc1)C1CCS(=O)(=O)C1` (centres undefined), the inhibition was 2.17%.

Regarding `C[C@@H]1CN([C@@H](C)CO)C(=O)c2cc(-c3cncnc3)cnc2O[C@H]1CN(C)Cc1cncnc1`, the inhibition is 4.33%.

Take `COCCNC(=O)C1CCN(S(=O)(=O)c2ccc3c(c2)OCCO3)CC1`: the inhibition is -1.09%.

On to `NC1=C([N+](=O)[O-])C(c2ccccc2)C2=C(CCCC2=O)O1` (centres undefined), for which the inhibition is 15.7% (active).

Regarding `C[C@H](CO)N1C[C@H](C)[C@H](CN(C)CC2CCCCC2)OCCCC[C@H](C)Oc2ccc(NS(=O)(=O)c3ccc(F)cc3)cc2C1=O`, the inhibition is 13.2%.

Turning to `C[C@@H]1CN([C@H](C)CO)C(=O)CCCn2cc(nn2)CO[C@@H]1CN(C)Cc1ccccc1C(=O)O`, the inhibition is -0.401%.

On to `CO[C@@H]1CN(C)C(=O)c2cc(NC(=O)c3cnccn3)ccc2OC[C@@H](C)N(C(=O)C2CC2)C[C@@H]1C`, for which the inhibition is 2.16%.

As for `O=C(C[C@@H]1CC[C@H](NC(=O)NC2CCCCC2)[C@H](CO)O1)NCc1ccc(F)cc1`, the inhibition is 2.17%.

As to `O=C(C[C@@H]1C[C@H]2c3cc(NS(=O)(=O)c4ccc(F)cc4)ccc3O[C@H]2[C@H](CO)O1)NCCc1ccccc1`, the inhibition is 1.01%.

For the molecule `COc1ccccc1S(=O)(=O)N(C)C[C@@H]1Oc2cc(C#CCC3CCCC3)ccc2S(=O)(=O)N([C@H](C)CO)C[C@H]1C`, the inhibition was 18.3% (active).

Regarding `Nc1nc2c(ncn2[C@@H]2O[C@H](CNCc3ccc(OCCCN4CCOCC4)cc3)[C@@H](O)[C@H]2O)c(=O)[nH]1`, the inhibition is 22.3% (active).

Consider `COc1ccc2c3c([nH]c2c1)[C@H](CO)N(C(=O)NC1CCCC1)CC31CN(C(=O)Nc2cccc(F)c2)C1`, for which the inhibition is 5.32%.

For `Cc1ccc(N2CC(C(=O)Nc3ccc(S(=O)(=O)N4CCCC4)cc3)CC2=O)cc1C` (centres undefined), the inhibition was -0.84%.

For `O=C(NCC[C@@H]1CC[C@H](NC(=O)C2CC2)[C@H](CO)O1)c1cnccn1`, the inhibition is 1.79%.

Consider `O=C(CC1CC1)Nc1ccc2c(c1)[C@@H]1C[C@@H](CC(=O)NC3CCCCC3)O[C@@H](CO)[C@@H]1O2`, for which the inhibition was -2.5%.

For `Cc1noc(C)c1S(=O)(=O)Nc1ccc2c(c1)C(=O)N([C@H](C)CO)C[C@H](C)[C@H](CN(C)C(=O)NC1CCCCC1)OCCCC[C@H](C)O2`, the inhibition is 0.076%.

Turning to `O=C(c1ccc(F)cc1)N1CC(=O)N2[C@@H](CO)[C@H](c3ccc(C4=CCCC4)cc3)[C@@H]2C1`, the inhibition was -4.25%.

`CN1c2ccc(-c3ccccc3)cc2[C@H]2[C@H](CCN2C(=O)Cc2ccccn2)[C@H]1CO`: the inhibition was 21.9% (active).

Take `Cc1ccc(SCCC(=O)NC(C(C)C)C(C)C)cc1`: the inhibition was 15.4% (active).

Take `Oc1c(Cl)cc(Cl)c(Cl)c1Cc1c(O)c(Cl)cc(Cl)c1Cl`: the inhibition is 16% (active).

For `COc1ccc(-c2ocnc2C(=O)Nc2ccc3c(c2)CCC3)cc1`, the inhibition is 22.1% (active).

As to `CCOC(=O)c1c(NC(=S)Nc2ccccc2C)sc2c1CCC2`, the inhibition was 22.8% (active).

As to `CC(C)c1ccc(C=NNc2ccc([N+](=O)[O-])cn2)cc1`, the inhibition was 1.24%.

`O=C(C[C@@H]1CC[C@H]2[C@@H](COC[C@@H](O)CN2Cc2nccs2)O1)NCc1ccc(-c2ccccc2)cc1`: the inhibition is 3.03%.

`C[C@H]1CN([C@@H](C)CO)C(=O)c2cccc(NS(=O)(=O)c3cccs3)c2O[C@H]1CN(C)Cc1ccc(C(=O)Nc2ccccc2N)cc1`: the inhibition was 5.63%.

As to `CC(C)NC(=O)N1[C@@H]2c3ccc(-c4ccc(F)cc4)c(=O)n3C[C@@H]2[C@@H](CO)[C@@H]1C(=O)N1CCOCC1`, the inhibition was -2.98%.

With `O=C(C[C@@H]1CC[C@@H]2[C@H](COC[C@H](O)CN2S(=O)(=O)c2ccc(Oc3ccccc3)cc2)O1)NCCN1CCCCC1`, the inhibition was -3.74%.

As to `Cc1ccc(S(=O)(=O)N(Cc2cc3ccccc3[nH]c2=O)CC2CCCO2)cc1` (centres undefined), the inhibition is 23.6% (active).

For `CCNC(=O)Nc1ccc2c(c1)C(=O)N(C)[C@H]1CC[C@H](CC(=O)NCC3CCCCC3)O[C@@H]1CO2`, the inhibition is 3.92%.

Turning to `COC(=O)C[C@@H]1C[C@@H]2c3cc(NC(=O)NC4CCCC4)ccc3O[C@@H]2[C@@H](CO)O1`, the inhibition was -3%.

On to `COc1ccc(NC(=O)CSc2ccc(-c3ccco3)nn2)c(OC)c1`, for which the inhibition is -1.12%.

`CCOC(=O)Cc1ncccc1C(=O)Nc1ccc(OC)cc1`: the inhibition was 15.7% (active).

On to `CN(C)CC(=O)N[C@@H]1C[C@@H]2O[C@H](CO)CC[C@@H]2O[C@@H]1CCc1ccc(C#Cc2ccccc2)cc1`, for which the inhibition was -2.33%.

On to `CC(C)NC(=O)Nc1ccc2c(c1)C(=O)N([C@H](C)CO)C[C@H](C)[C@@H](CN(C)Cc1ccc(C(F)(F)F)cc1)OCCCC[C@@H](C)O2`, for which the inhibition was 0.221% and 2.28%.

As to `C[C@@H]1CN([C@H](C)CO)C(=O)c2cc(NS(=O)(=O)c3ccc(F)cc3)ccc2O[C@H]1CN(C)Cc1ccncc1`, the inhibition was -0.686%.

Consider `CCOC(=O)N1CCN(C(=O)C[C@@H]2C[C@@]3(C(=O)OC)CC(C)(C)CC=C3N(Cc3ccco3)C2=O)CC1`, for which the inhibition is -1.2%.

Take `O=C(O)c1ccccc1/C=N/Nc1ccc(S(=O)(=O)Nc2ccc(Cl)cc2)cc1[N+](=O)[O-]`: the inhibition was 10.8%.

For `C[C@@H](NC(=O)C[C@H]1C=C[C@H](NC(=O)C2CCOCC2)[C@H](CO)O1)c1ccccc1`, the inhibition was 2.71%.

`Cc1noc(C)c1NC(=O)N(C)C[C@@H]1Oc2cc(C#CCC(C)C)ccc2S(=O)(=O)N([C@H](C)CO)C[C@@H]1C`: the inhibition was 10.8%.

With `O=C(Nc1cc(Cl)cc(Cl)c1)N[C@@H]1CC[C@H](CCNS(=O)(=O)c2cccc(F)c2)O[C@H]1CO`, the inhibition was 2.03%.

As for `CN(CCO)c1ccc(/C=N/Nc2nncc3ccccc23)cc1`, the inhibition is 25% (active).

On to `C[C@@H]1CN([C@@H](C)CO)S(=O)(=O)c2ccc(/C=C/c3ccccc3)cc2O[C@H]1CN(C)Cc1ccccc1`, for which the inhibition is -1.92%.

As to `COc1cccc(S(=O)(=O)N[C@H]2CC[C@@H](CCN)O[C@H]2CO)c1`, the inhibition was 0.762%.

In the case of `O=C(Nc1ccc(C(F)(F)F)cc1)N[C@@H]1CC[C@H](CC(=O)N2CCCCC2)O[C@H]1CO`, the inhibition was -2.54%.

As to `CCCNC(=O)C[C@@H]1CC[C@H]2[C@H](COc3ccc(NC(=O)CCC)cc3C(=O)N2C)O1`, the inhibition was -0.672%.

`C/C=C/c1ccccc1[C@@H]1[C@@H](CO)N(S(=O)(=O)c2cccc(F)c2)[C@H]1C#N`: the inhibition is 2.5%.

`O=C(C[C@H]1CC[C@H]2[C@@H](COC[C@@H](O)CN2Cc2nccs2)O1)NCc1ccccc1Cl`: the inhibition is 16.4% (active).

Regarding `COc1cccc(S(=O)(=O)N2C[C@@H](O)COC[C@@H]3O[C@H](CC(=O)N4CCN(C)CC4)CC[C@H]32)c1`, the inhibition was -10.1%.

Turning to `COc1cccc(S(=O)(=O)N(C)C[C@H]2Oc3cc(C#CCN(C)C)ccc3S(=O)(=O)N([C@H](C)CO)C[C@H]2C)c1`, the inhibition was 2.32%.

In the case of `Cc1noc(C)c1NC(=O)N[C@@H]1CC[C@H](CC(=O)Nc2ccccc2)O[C@H]1CO`, the inhibition is 5.15%.
